DT40 TDP1 no CPT: qHTS for Inhibitors of human tyrosyl-DNA phosphodiesterase 1 (TDP1): qHTS in cells in absence of CPT; DT40 Tdp1-/- hTDP1 cells, no CPT, ATP luminescence, 48 h; Potency, µM (top dose mostly 46.2 µM), for the others: at the highest dose activity change, negative = growth inhibition, usual class: inhibitors; 420,000 compounds, 15% hits; AID 686978, 2013; also: potency is read from the fitted curve at half-maximal effect; nearly all actives have a fitted effect of over 55% in size
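Compound effects on proliferation are scored in DT40 Tdp1-/-;hTDP1 cells in the absence of CPT. ATP levels (CellTiter-Glo luminescence) are recorded after a ≥48 hr, 37 °C incubation.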
DT40 TDP1 CPT: DT40-hTDP1 cell growth loss with CPT | chicken DT40 Tdp1-/-;hTDP1 cells + 20 nM CPT, ATP luminescence, 48 h | Potency, µM (doses to about 46.2 µM), inactives show at the highest dose activity change, negative = growth inhibition, most hits filed as inhibitors | 420,000 compounds, 12% hits | AID 686979; also: potency is read from the fitted curve at half-maximal effect; nearly all actives have a fitted effect of over 55% in size
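Chicken DT40 Tdp1-/- cells complemented with human TDP1, 400 cells/well, exposed to compounds plus 20 nM camptothecin for at least 48 h at 37 C; viability read as ATP content by CellTiter-Glo luminescence.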
HT1080 IDH1KD tx: kills HT-1080 cells with IDH1 knockdown; HT-1080 IDH1 knockdown viability, ATP luminescence, 48 h; Potency, µM (titrated, usually from 46.1 µM), inactives show at the highest dose activity, negative = toxicity, hits mostly cytotoxic; 360,000 compounds, 2% hits;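 also: potency is read from the fitted curve at half-maximal effect; 0% = DMSO wells and -100% = cell-free medium wells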
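Viability of IDH1-knockdown HT-1080 fibrosarcoma cells was assessed by CellTiter-Glo after 48 h at 37 °C with titrated compound; concentration-effect curves were classified by fit quality and response size.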
IL-1B inflam inh: blocks inflammasome-driven IL-1 beta release | activity change, % at 57.5 µM | THP-1 LPS/ATP IL-1B secretion, AlphaLISA, 16 h; active compounds read low | 360,000 compounds, 4.7% hits; in the data active = activity change below about -50%; inconclusive = mostly about -30% to -49%
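Secreted IL-1B measured by AlphaLISA bead assay after 16 h compound exposure of THP-1 cells; compounds (final up to 57.5 uM) added 1 h before LPS (250 ng/mL) and ATP (1.25 mM) stimulation; lower signal means less secretion.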
HT1080-NT tox: kills 2HG-producing HT-1080-NT fibrosarcoma cells | AID 686970 | Potency, µM (doses to about 46.1 µM), inactives show at the highest dose activity, negative = less viability, usual class: cytotoxic | HT-1080-NT fibrosarcoma viability, CellTiter-Glo ATP luminescence, 48 h | 360,000 compounds, 1.6% hits;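 also: NT is the 2HG producing partner of a matched IDH1 knockdown line; potency is read from the fitted curve at half-maximal effect; 0% = DMSO-treated cells and -100% = media-only wells without cells; nearly all actives have a fitted effect of over 55% in size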
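HT-1080-NT; 750 cells/well; 5% FBS RPMI; 48 h compound, 37 degrees C; CellTiter-Glo luminescence; curve fitting and curve-class assignment.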
ELG1 DNA repair: inhibitors of ELG1-dependent DNA repair in HEK293T cells; HEK293T ELG1-luciferase reporter, luminescence, 16 h; DNA damage induced by 5-fluorouridine; Potency, µM (top dose mostly 46.1 µM), inactives show top-dose activity change, negative = inhibition, actives largely listed as inhibitors; 330,000 compounds, 2.3% hits; AID 504467; also: potency is read from the fitted curve at half-maximal effect; nearly all actives have a fitted effect of over 55% in size
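DMSO vehicle served as the neutral condition. Each well held 2,000 cells given 5-fluorouridine plus compound; after 16 hr at 37 °C/5% CO2, ONE-Glo was added and luciferase measured 30 min later.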
Active calls of the source: *; i = inactive; ? = inconclusive; · = no result given; [ ] = another dose, or the depositor's remark. Rows were chosen to be rich in hits. Some 19% of all compounds tested hit in one or more screens of this group. Unless noted, calls follow the shape of the dose curve; as a rule, active = well fitted curve in the direction sought with a large enough effect; inconclusive = small, poorly fitted or top-dose-only effect, or another doubt; inactive = no such curve, though single readings can be large; an effect the other way counts as inactive or inconclusive. Unless noted, % is scaled to controls: 0 for no effect and ±100 for the full control effect.

SMILES	DT40 TDP1 no CPT	DT40 TDP1 CPT	HT1080 IDH1KD tx	IL-1B inflam inh	HT1080-NT tox	ELG1 DNA repair
O=C(CN1C(=O)NC2(CCOc3ccccc32)C1=O)c1ccc(Br)cc1 (stereo unspecified)	-18%	-14%	2%	-3	22%	0%
CCOc1cc(C(=O)CSc2nnc(CNc3ccc(Cl)cc3)o2)ccc1NC(=O)CC	?	?	?	-103*	-22%	?
c1ccc2c(c1)nc(N1CCOCC1)c1ccccc12	-17%	-27%	-17%	1	-18%	4%
O=C(NCCC1=CCCCC1)c1ccc2c(c1)sc1nc(-c3ccc(F)cc3)cn12	?	-16%	·	·	·	·
COc1ccc(CNC(=O)COc2ccc(OC)cc2)cc1	6%	-4%	7%	2	13%	0%
CC(C)C(=O)N1CCN(c2ccc(NC(=O)c3ccc4c(c3)OCCO4)cc2Cl)CC1	23µM*	?	?	-97*	?	5.8µM*
COc1cc(OC)c2c(c1)C(=O)OC2c1cc(OC)c(OC)cc1C (stereo unspecified)	11µM*	?	·	·	·	·
Cc1ccc(S(=O)(=O)NC(C(=O)Oc2cc3oc(=O)cc(C)c3cc2Cl)C(C)C)cc1 (stereo unspecified)	?	-3%	1%	-21	0%	-11%
CCc1ccc(C(=O)OCC(=O)Nc2c(C)n(C)n(-c3ccccc3)c2=O)cc1	-2%	-7%	1%	-28	-5%	·
Cc1nc(-c2ccc(NC(=O)c3ccccc3Br)cc2)cs1	-16%	4%	-10%	-52*	-2%	?
Cc1cccc(COC[C@H](Cc2ccccc2)N2CCN(C(=O)c3ccc(Cl)c(Cl)c3)CCC2=O)c1	?	?	16µM*	-65*	?	·
CCOC(=O)c1cnn2c(C(F)(F)F)cc(-c3ccccc3)nc12	-27%	?	2%[9.24 µM]	-2	-2%	?
CCn1c(=O)c2cc(C(=O)NCCCN3CCN(C)CC3)sc2c2ccccc21	?	16µM*	·	·	·	·
CC(NC(=O)c1cccnc1Sc1ccccc1)c1ccc(S(N)(=O)=O)cc1 (stereo unspecified)	7%	31%	6%	-4	3%	-1%
CCOc1ccc(/C=C/c2nc(C#N)c(Nc3ccc(OC)cc3)o2)cc1	16µM*	21µM*	·	·	·	·
COCCNC(=O)c1cc2c(c(-c3cccc(C#Cc4ccc(OC)c(OC)c4)c3)n1)[C@@H](CCO)N(S(=O)C(C)(C)C)C2 (stereo partly specified)	?	?	?	-18	?	·
O=C(COC(=O)Cc1ccccc1F)NCCNC(=O)COC(=O)Cc1ccccc1F	-1%	-4%	10%	4	1%	10%
COc1cc(NC(=O)C2CCCN(S(=O)(=O)c3cccc4nsnc34)C2)cc(OC)c1 (stereo unspecified)	21µM*	?	-12%	-4	-4%	23µM*
CC(=O)c1c(C)[nH]c(C(=O)OCC(=O)Nc2cc(S(=O)(=O)N3CCCC3)ccc2Cl)c1C	23µM*	?	-3%	75	3%	16µM*
COc1ccc(CC(=O)OCC(=O)NC2CCCC(C)C2C)cc1 (stereo unspecified)	-14%	-2%	8%	3	10%	5%
CCC(C)Sc1ccc([C@H]2N[C@@](Cc3ccccc3)(C(=O)OC)[C@H]3C(=O)N(C)C(=O)[C@@H]23)cc1 (stereo partly specified)	?	?	-9%	?	-3%	-28%
O=C(NCCN1CCOCC1)c1ccc(NS(=O)(=O)c2ccccc2)cc1	8%	7%	14%	i	5%	8%
Cc1ccc(O)c(N=CC2=C(O)c3ccccc3C2=O)c1	23µM*	?	?	-1	?	?
CN(C)c1ccc(CC(=O)N2CCCC(c3cc(C(=O)Nc4ccc5c(c4)OCO5)no3)C2)cc1 (stereo unspecified)	13µM*	16µM*	?	-2	-18%	·
COc1cc(C#Cc2c(-c3cncn3C)n(C)c3ccc(-c4ccc5[nH]ccc5c4)cc23)cc(OC)c1	?	?	-2%	-27	0%	?
SMILES	DT40 TDP1 no CPT	DT40 TDP1 CPT	HT1080 IDH1KD tx	IL-1B inflam inh	HT1080-NT tox	ELG1 DNA repair
COCC(=O)N1CCC2(CC1)CCN(C(=O)Nc1cccc(F)c1)CC2	0%	9%	·	·	·	·
CC(C)C(=O)NC(c1ccc([N+](=O)[O-])cc1)c1c(O)ccc2ccccc12 (stereo unspecified)	?	18µM*	?	-88*	?	?
Cn1cnc(C(=O)NCc2ccc(CNC(=O)OC(C)(C)C)cc2)c1C(=O)NCc1ccc(CNC(=O)OC(C)(C)C)cc1	?	21µM*	-19%	-3	-16%	?
S=C(Nc1ccccc1)Nc1ccc(OCc2ccc(Cl)cc2Cl)cc1	?	18µM*	-11%	-2	-10%	-22%
COc1ccccc1C1CCN(c2ccc(CO)cc2[N+](=O)[O-])CC1	16µM*	?	-27%	-18	-25%	-23%
O=C(Nc1ccc(S(=O)(=O)Nc2nccs2)cc1)c1c(F)c(F)c(F)c(F)c1F	4%	-4%	-10%	0	0%	-2%
CCOc1cccc(C(=O)c2ccc(O)c(O)c2O)c1	?	-105%	·	·	·	·
Cc1ccc(NC(=S)NNC(=O)C2CC2c2ccc(C)cc2)cc1 (stereo unspecified)	-16%	2%	1%	-2	0%	-3%
Cc1nn(CC(=O)N2CCN(c3ccccc3)CC2)c(=O)c2cc3cc(F)ccc3n12	-1%	19%	·	·	·	·
COc1ccc2oc(C(=O)OCc3c(C)noc3C)c(C)c2c1	-23%	-18%	-5%	-107*	-7%	?
O=C(Nc1nc2ccc(C(=O)N3CCCCC3)cc2s1)C1CCCCC1	4.1µM*	2.6µM*	?	49	?	?
Nc1ncnc2c1ncn2[C@H]1CC[C@@H](CO)O1	2.9µM*	1.6µM*	16%	-3	?	?
COc1cc(CNC2CCCCCCC2)cc(Cl)c1OC	?	?	?	-80*	-10%	-20%
CC(=O)Nc1ccc(-c2csc(-c3cccnc3)n2)cc1	?	?	-27%	-55*	-22%	?
Cc1nnc(NC(=O)Nc2cccc(Cl)c2)s1	13µM*	?	-16%	-6	-11%	-6%
